PubChem BioAssay (NCI)
The panel holds about 83,000 compounds, 20% with a hit somewhere; the sample as a whole holds those more often.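 How to read the values: 0–100, growth inhibition (40 = 60% inhibited); 0, no net growth; -100 to 0, cell death (-40 = 40% of starting cells died; -100 = all dead).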 Unmarked numbers belong to inactive results. The source made the active and inactive calls. How the source made its calls: active means growth percent below 10; inactive means the rest.

Tests used:
Test in all cases: NCI-60 one-dose screen, 48 h (100 = growth as untreated, 0 = no growth, -100 = all killed)
Conditions in all cases: 10 µM unless noted
SK-MEL-2 melanoma = system: SK-MEL-2 melanoma
EKVX NSCLC = system: EKVX NSCLC
SN12C renal = system: SN12C renal
UO-31 renal = system: UO-31 renal
TK-10 renal = system: TK-10 renal
ACHN renal = system: ACHN renal
CAKI-1 renal = system: CAKI-1 renal
A498 renal = system: A498 renal
CCRF-CEM leukemia = system: CCRF-CEM leukemia
MOLT-4 leukemia = system: MOLT-4 leukemia

Structure (SMILES) | growth (SK-MEL-2 melanoma) | growth (EKVX NSCLC) | growth (SN12C renal) | growth (UO-31 renal) | growth (TK-10 renal) | growth (ACHN renal) | growth (CAKI-1 renal) | growth (A498 renal) | growth (CCRF-CEM leukemia) | growth (MOLT-4 leukemia)
NNc1nc(-c2cccnc2)nc2c1sc(=S)n2-c1ccccc1 | 68% | 95.1% | 102% | 79.3% | 83.6% | 106% | 97.9% | 124% | 90.5% | 86%
CCCCCCCCCc1ccc(OCCOCCOCCOCCOCCOCCOCCOCCOCCO)cc1 | 7.03% (active) | 15.5% | 13% | 12.8% | 23.1% | 18.9% | 13.6% | -5.27% (active) | -22.2% (active) | -17.6% (active)
C=C1C(=O)O[C@H]2[C@H]1CC/C(Cn1cc(-c3ccccc3)nn1)=C\CC[C@@]1(C)O[C@@H]21 | 6.62% (active) | 72.1% | 6.55% (active) | -75.1% (active) | -72.1% (active) | -40.7% (active) | -62.8% (active) | 46.6% | -20.7% (active) | -13.8% (active)
COC(=O)C1Cc2ccccc2CN1C(=O)c1ccc2c(c1)Cc1ccccc1-2 (stereo not given) | 47.4% [50 µM] | 24.5% [50 µM] | 38.5% [50 µM] | 13.9% [50 µM] | 52.2% [50 µM] | 43.3% [50 µM] | 28.7% [50 µM] | 27.3% [50 µM] | 32.1% [50 µM] | 21.9% [50 µM]
Clc1ccc(/C=N\N=C\c2ccc(Cl)c(Cl)c2)cc1Cl | 18.4% | 111% | 87.3% | 77.4% | 97.5% | -3.05% (active) | 33% | 108% | 83.1% | 93.1%
Cc1ccc(NC(=O)Cn2cc(CN3CCN(c4ccnc5cc(Cl)ccc45)CC3)nn2)cc1 | 114% | 80.7% | 93.9% | 62.7% | 95.4% | 81.1% | 73.1% | 88% | -31.6% (active) | -15.7% (active)
COc1ccc2c(c1OC)CO[C@@H]2[C@H]1c2c(cc3c(c2OC)OCO3)CCN1S(=O)(=O)c1cn(C)cn1 | 36.3% | 45.6% | 41.1% | 46.2% | 54.1% | 36.6% | 31.7% | -21.3% (active) | 21.4% | 27.4%
C=CCn1c(C)nc2ccc(Nc3nc(Nc4ccc5nc(C)n(CC=C)c5c4)c4ccccc4n3)cc21 | -83.8% (active) | 2.58% (active) | -74.9% (active) | -91.4% (active) | -88.5% (active) | -80% (active) | -24.1% (active) | 99.5% | -20.8% (active) | -45.5% (active)
CCN(CC)Cc1cc(C=C2C(=O)NC(=S)NC2=O)cc(OC)c1O | 119% | 106% | 100% | 90.1% | 110% | 107% | 99.3% | 98.8% | 104% | 108%
CCCC/C(CC)=N\NS(=O)(=O)c1ccc([N+](=O)[O-])cc1 | 94.6% | 102% | 102% | 83.3% | 93.4% | 104% | 96.9% | 96.3% | 87.1% | 101%
O=C(N/N=C/c1ccc(Cl)cc1)c1[nH]c2ccc(Cl)cc2c1-c1ccccc1 | -9.34% (active) | 40.7% | 28.1% | 24.7% | 51.8% | 28.4% | 20.9% | 36.2% | 19.3% | 33.7%
COc1cc(/C=C2/C=C(c3ccccc3)N(CCc3ccc(S(N)(=O)=O)cc3)C2=O)cc(OC)c1OC | 104% | 105% | 105% | 87.8% | 96.2% | 103% | 99.1% | 86.6% | 91% | 83.1%
c1cc2c(ccc3[nH]c(-c4ccc5[nH]ncc5c4)c4c(c32)CCCC4)n1 | 83.6% | 62.7% | 46% | 53.3% | 80.2% | 32.3% | 69.8% | 74.3% | 13.6% | -0.124% (active)
CC(=O)Oc1ccc(C)cc1C | 99.7% | 112% | 102% | 85.7% | 102% | 101% | 101% | 87.4% | 102% | 106%
COc1cc2c(c(OC)c1OC)CCC(c1cccc(C(=O)Nc3cccc(Cl)c3)c1)O2 (stereo not given) | 58.3% | 64.2% | 50% | 40.8% | 70.4% | 65.4% | 84.8% | 6.84% (active) | 37.8% | 30.4%
C=C1CC[C@@H]2[C@](C)(COC(C)=O)[C@H](OC(C)=O)CC[C@@]2(C)[C@@H]1CC(Nc1ccc(S(=O)(=O)Nc2ncccn2)cc1)C1=CCOC1=O (stereo not given in full) | 41.9% | 68.3% | 7.64% (active) | -17.9% (active) | 35.1% | -56.1% (active) | 50.2% | 79% | -26.3% (active) | -8.69% (active)
CCN(CC)c1ccc(\C=N/N=C(N)/C(N)=N\N=C/c2ccc(N(CC)CC)cc2)cc1 | 97.7% | 104% | 105% | 82.9% | 113% | 96.4% | 88.9% | 102% | 89% | 95.8%
CCOC(=O)Cc1cnc(N/N=C(\C)c2cc3ccccc3o2)s1 | 113% | 85.1% | 99.1% | 64.7% | 144% | 90.7% | 81.6% | 113% | 92.5% | 55.5%
NC(=O)c1ccc(-c2c3ccccc3cc3c2ccc2ccccc23)cc1 | 43.7% | 67.7% | 72.9% | 57.5% | 70.2% | 57.2% | 61.7% | 70% | 37.8% | 40.5%
O=C(Nn1c2c(sc1=NC1CC1)C(=O)c1ccccc1C2=O)c1cc2ccc1CCc1ccc(cc1)CC2 | 49.5% | 67.5% | 30.9% | 21.5% | 115% | 25.6% | 30.8% | 89.4% | 22.6% | 8.53% (active)
CCC(C)(C)C(=O)O[C@H]1C[C@@H](C)C=C2C=C[C@H](C)[C@H](CC[C@@H]3CC(SCCN)CC(=O)O3)[C@H]21 (stereo not given in full) | 91.1% | 105% | 77% | 68.6% | 92.1% | 95.8% | 83.9% | 90.3% | 12.1% | 77.7%
CCCOC(=O)Nc1nc2ccc(SCC(C)C)cc2s1 | 48.6% | 52.3% | 44.4% | 44.8% | 50.4% | 51.9% | 49.1% | 40.8% | 22.9% | 33.8%
Cc1cccc(/C=C2\CN(C(=O)OC(C)(C)C)C/C(=C\c3cccc(C)c3)C2=O)c1 | 95.3% | 93.4% | 95.4% | 69% | 96.1% | 84% | 73.5% | 93.9% | 8.66% (active) | 51.8%
CN(C)CCNC(=O)c1ccc(-c2nc3ccc4[nH]ncc4c3c3c2C2CCC3C2)cc1 (stereo not given) | -5.51% (active) | 68.4% | 10.2% | 8.05% (active) | 83% | 17.4% | 15.2% | -20.9% (active) | 6.57% (active) | -8.33% (active)
O=C(Nc1nc(-c2ccc(Cl)cc2)nc2c1sc(=S)n2-c1ccccc1)C(F)(F)F | 43.3% | 55% | 57% | -41.9% (active) | -31.9% (active) | -48.5% (active) | 20.2% | -8.62% (active) | 72.2% | 82.6%
COc1ccc(C(=O)Nc2cccc(-c3cc(=O)c4c(OC)c(OC)c(OC)cc4o3)c2)cc1 | 61.3% | 77.3% | 50% | 26.5% | 76.7% | 47% | 57.4% | 69.3% | 27.5% | 23.3%
